# High-throughput results deposited in PubChem by National Center for Advancing Translational Sciences (NCATS).
# Most compounds without a hit are left out; they make up all but 5.8% or so of the library.
# TRPV1 potentiator = HTS Assay for Compounds that Act as Potentiators of the Vanilloid Receptor 1; AID 540277, 2011; TRPV1-expressing cells, Fluo-8 calcium influx, capsaicin EC20 potentiation; potentiation, % at 8.33 µM; actives 0.02% (n = 320,000); in the data active = potentiation above about 80%; inconclusive = between about 30% and that limit
# Target sequence (Q8NER1 whole entry, looked up): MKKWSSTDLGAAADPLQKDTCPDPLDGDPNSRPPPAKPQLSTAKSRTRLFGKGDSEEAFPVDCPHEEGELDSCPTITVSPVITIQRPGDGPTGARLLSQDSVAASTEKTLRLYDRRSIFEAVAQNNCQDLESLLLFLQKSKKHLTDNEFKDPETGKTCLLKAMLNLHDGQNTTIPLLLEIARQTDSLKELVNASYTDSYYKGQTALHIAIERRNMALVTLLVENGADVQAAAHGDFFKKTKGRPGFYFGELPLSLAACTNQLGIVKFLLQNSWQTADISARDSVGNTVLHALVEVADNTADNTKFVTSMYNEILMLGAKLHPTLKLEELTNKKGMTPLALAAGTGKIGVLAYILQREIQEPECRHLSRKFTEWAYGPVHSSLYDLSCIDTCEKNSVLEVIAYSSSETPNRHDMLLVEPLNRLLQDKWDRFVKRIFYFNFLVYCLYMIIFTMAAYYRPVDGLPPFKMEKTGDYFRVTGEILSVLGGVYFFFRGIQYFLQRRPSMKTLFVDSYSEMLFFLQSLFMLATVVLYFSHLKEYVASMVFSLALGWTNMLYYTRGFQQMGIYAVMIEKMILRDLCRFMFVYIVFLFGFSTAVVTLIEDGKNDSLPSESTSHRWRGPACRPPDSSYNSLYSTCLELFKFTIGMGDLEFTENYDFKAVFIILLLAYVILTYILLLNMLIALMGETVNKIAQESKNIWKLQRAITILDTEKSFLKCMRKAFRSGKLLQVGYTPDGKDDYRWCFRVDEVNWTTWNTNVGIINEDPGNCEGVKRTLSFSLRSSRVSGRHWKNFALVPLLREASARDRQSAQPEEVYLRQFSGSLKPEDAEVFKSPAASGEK
#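 TRPV1-expressing cells were cultured overnight at 35.5C and loaded with Fluo-8 calcium dye for 40 to 90 min at room temperature. After a 10 s baseline, compound was added and calcium influx was read kinetically for 3 min (ex 480/em 520 nm).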
# Gal4-VP16 FLuc = VP16 counterscreen qHTS for inhibitors of ROR gamma transcriptional activity. Potency, µM (titrated, usually from 53.6 µM), usual class: inhibitors. actives 3.5% (n = 310,000). Drosophila S2 Gal4-VP16 UAS-luciferase, luminescence, 20 h;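 note: Gal4-VP16 expression switched on by copper sulfate through the metallothionein promoter; nearly all actives have a fitted effect of over 50% in size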
# RORgamma inh = qHTS for inhibitors of ROR gamma transcriptional activity; Nuclear receptor ROR-gamma (Mus musculus), P51450; Drosophila S2 Gal4-RORgamma UAS-luciferase reporter, 20 h; Potency, µM (doses to about 53.6 µM), hits mostly inhibitors; actives 5.4% (n = 310,000); AID 2551, 2010; note: nearly all actives have a fitted effect of over 60% in size
#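 In this cell-based reporter format, copper sulfate (700 uM final) drives Gal4–ROR gamma fusion expression from a metallothionein promoter in Drosophila Schneider cells; compounds preincubated 1 hr, reporter read after 20 hr at ambient temperature.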
# TRPV1 agonist = HTS Assay for Compounds that Act as Agonists of the Vanilloid Receptor 1. actives 0.19% (n = 320,000). TRPV1-expressing cells, Fluo-8 calcium influx, agonist mode. activation, % at 8.33 µM. Transient receptor potential cation channel subfamily V member 1 (Homo sapiens), Q8NER1; in the data active = activation above about 80%; inconclusive = between about 30% and that limit
#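 Cells expressing TRPV1 were dye-loaded with Fluo-8 and read kinetically: 10 s baseline, 3 min after compound (agonist portion), then 2 min after EC20 capsaicin (allosteric enhancer portion). Calcium-bound dye fluorescence at 480/520 nm.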
# uPA surface inh = qHTS for Inhibitors of Cell Surface uPA Generation; cell surface uPA generation assay, qHTS; Potency, µM (series often up to 38.3 µM), usual class: inhibitors; actives 0.31% (n = 330,000); AID 540303, 2011; active = well fitted inhibition curve with a large enough effect; inconclusive = small, poorly fitted or top-dose-only effect; inactive = no such curve, though single readings can be large or run the other way; tested in mouse RAW 264.7 cells; note: nearly all actives have a fitted effect of over 55% in size
# Hits are given with their value; - = inactive; ? = inconclusive; . = not tested or not shown; ! = not confirmed by another sample; [ ] = another dose, or the depositor's remark. Unless noted, calls come from the whole dose curve; as a rule, active = well fitted curve in the direction sought with a large enough effect; inconclusive = small, poorly fitted or top-dose-only effect, or another doubt; inactive = no such curve, though single readings can be large; an effect the other way counts as inactive or inconclusive.
SMILES,TRPV1 potentiator,Gal4-VP16 FLuc,RORgamma inh,TRPV1 agonist,uPA surface inh
O=c1c2ccccc2[nH]c(=S)n1-c1cccnc1,.,-,-,.,-
CC(C)Oc1cc(-n2c(=S)[nH]c3ccccc3c2=O)c(Cl)cc1Cl,.,5µM,2.8µM,.,-
COc1ccc(C[C@@H]2NC[C@H](O)[C@@H]2OC(C)=O)cc1,.,0.04µM,0.32µM,.,.
O=C1CCN(C(=O)CCCn2c(=O)oc3ccccc32)CC1,-,-,-,-,-
C/C=C/C=O,.,-,-,.,.
CC(C)[C@@]1(NC(=O)[C@H]2CC3c4cccc5[nH]cc(c45)C[C@H]3N(C)C2)O[C@@]2(O)C3CCCN3C(=O)[C@@H](Cc3ccccc3)N2C1=O (some centres undefined),.,-,-[10 µM],.,.
CC/C(=C\C=C\[C@@H]1C=C[C@@H]2CCC[C@H]2[C@@H]1C(=O)c1ccc[nH]1)[C@@H]1O[C@@H]([C@@H](C)C(=O)O)CC[C@@H]1C,-,10µM,?,?,-
COc1ccc2[nH]c(C)c(CCNCc3cc(OC)c4c(c3)OCO4)c2c1,-,.,.,-,?
Nc1ncc(S(=O)(=O)c2ccc(Cl)cc2)c(N)n1,-,-,?,-,-
FC(F)(F)c1cnc(NNC(=S)Nc2cccnc2)c(Cl)c1,?,?,13µM,-,?
CC1CCCC(C)N1c1nnc(NC(=O)Cn2c(=O)oc3ccccc32)s1 (centres undefined),-,14µM,?,-,-
NC(=NCCCCCCN=C(N)/N=C(\N)Nc1ccc(Cl)cc1)/N=C(\N)Nc1ccc(Cl)cc1,-,16µM!,?,-,?
O=C(c1ccc(Cl)cc1)C1CCCN(Cc2ccc3c(c2)OCCO3)C1 (centres undefined),-,-,-,-,-
CC[C@]1(O)CC(O[C@@H]2CC(N(C)C)C(O)C(C)O2)c2c(cc3c(c2O)C(=O)c2c(O)cccc2C3=O)C1C(=O)OC (some centres undefined),.,4.5µM,2.2µM,.,.
CN(C)C(=O)Oc1ccc(OCc2nc3ccccc3[nH]2)cc1,-,11µM,?,-,-
C/C=C(\C)C(=O)N[C@@H](c1ccccc1)[C@@H](O)C(=O)O[C@H]1C[C@@]2(O)[C@@H](OC(=O)c3ccccc3)C3[C@](C)(C(=O)[C@H](OC(C)=O)C(=C1C)C2(C)C)[C@H](O)C[C@H]1OC[C@@]31OC(C)=O (some centres undefined),-,35µM,?,-,-
Clc1ccc2ccccc2c1,.,-,-,.,.
C=C(C)[C@@]12OC3(c4ccccc4)O[C@@H]1[C@@H]1[C@@H]4O[C@]4(CO)[C@@H](O)[C@]4(O)C(=O)C(C)=C[C@H]4[C@@]1(O3)[C@H](C)[C@H]2OC(=O)/C=C/C=C/c1ccccc1,.,-,-,.,.
Cc1ccc(Cl)cc1NC(=O)CC(O)(C(F)(F)F)C(F)(F)F,-,.,-[0.365 µM],-,?
Oc1cccc[c]1[Hg][Cl],.,3.5µM,1.6µM,.,.
O=C(c1ccc(Cl)cc1)C1CCCN(Cc2ccc3ncccc3c2)C1 (centres undefined),-,7.1µM,?,-,-
CCOC(=O)N1CCN(C(=O)c2ccc3c(=O)n(CCC4=CCCCC4)c(=S)[nH]c3c2)CC1,-,14µM,-,-,-
C[C@@H](N)[C@@H](O)c1ccc(O)c(O)c1,.,-,-[10 µM],.,.
O=C(c1cccc(Cl)c1)C1CCCN(Cc2cccc3cnccc23)C1 (centres undefined),-,-,7.1µM,-,-
COC(C)(C)C,.,-,-,.,.
SMILES,TRPV1 potentiator,Gal4-VP16 FLuc,RORgamma inh,TRPV1 agonist,uPA surface inh
COc1cc(-n2c(=S)[nH]c3ccccc3c2=O)c(Cl)cc1Cl,-,5.6µM,2.8µM,-,-
CCN(N=O)C(N)=O,.,-,-,.,.
O=C(c1ccc(Cl)cc1)C1CCCN(Cc2cccc3cnccc23)C1 (centres undefined),-,35µM,?,-,-
c1ccc(OP(Oc2ccccc2)Oc2ccccc2)cc1,.,-,-,.,.
Cc1ccccc1-n1c(/C=C/c2ccccn2)nc2ccccc2c1=O,-,-,-,-,?
O=C(Nc1ccc(Cl)cc1)Nc1ccc(Cl)c(Cl)c1,-,?,-[10 µM],-,?
CC(C)CNP(=S)(c1ccccc1)C(C)(C)C (centres undefined),-,?,7.9µM,-,-
Cn1ncnc2c(=O)n(C)c(=O)nc1-2,-,0.63µM,0.04µM,-,1.1µM
Nc1cccc(Cl)c1,.,-,-,.,.
O=c1c2cc(Br)ccc2[nH]c(=S)n1-c1ccccc1,-,-,-,-,-
COc1ccc(OC)c(N2C(=O)NC(=O)/C(=C\c3ccc([N+](=O)[O-])s3)C2=O)c1,-,?,6.3µM,-,-
CCCCNC(=O)c1onc(CCl)c1C(=O)OC,-,-,-,-,?
COc1ccc(CN2CCCC(C(=O)c3ccc(Cl)cc3)C2)c(OC)c1 (centres undefined),-,-,-,-,-
COC(=O)C[C@]1(C(=O)OC)CN(C#N)N(c2ccc(Cl)cc2)C12c1ccccc1-c1ccccc12,-,3.2µM,5.6µM,-,-
COc1ccccc1-c1n[nH]c(=S)n1Cc1ccco1,-,-,?,-,.
CCN1CCN(S(=O)(=O)c2ccc(Cl)c(C(=O)N(CC)CC(=O)Nc3ccc(OC)cc3)c2)CC1,-,-,5.6µM,-,-
COc1ccc(CN2CCCC(C(=O)c3cccc(Cl)c3)C2)cc1 (centres undefined),-,-,-,-,?
O=C(Cc1ccc(Cl)c(Cl)c1)Nc1cccnc1,-,-,?,-,-
COC(=O)[C@@H]1[C@@H](C(=O)OC)C2(c3ccccc3-c3ccccc32)N(c2ccc(Cl)cc2)N1C#N,-,4.5µM,?,-,-
O=C(O)[C@@H]1Cc2[nH]cnc2C(c2cccnc2)N1 (some centres undefined),.,-,-,.,.
CC[C@@]1(O)CC(O)c2c(cc3c(c2O)C(=O)c2c(O)ccc(O)c2C3=O)C1C(=O)OC (some centres undefined),.,-,?,.,.
CO/C1=C\C(C)=C\[C@@H](C)[C@@H](O)[C@@H](C)C/C(C)=C/C=C/[C@H](OC)[C@@H]([C@@H](C)[C@@H](O)[C@H](C)[C@@]2(O)C[C@@H](O)[C@H](C)C(C(C)C)O2)OC1=O (some centres undefined),.,7.1µM,6.3µM,.,.
CN1C2CCC1/C(=C/c1ccccn1)C(=O)/C2=C\c1ccccn1,-,2.5µM,2.8µM,-,-
CCCCOC(C)=O,.,-,-,.,.
CCOC(=O)CBr,.,-,-,.,.
CN(Cc1ccccc1)Cc1ccccc1OC(=O)N(C)C,-,-,1.4µM,-,-
CCCC(=O)Cl,.,-,-,.,.
COc1ccc2[nH]c(C)c(CCNCc3cc(OC)c(OC)c(OC)c3)c2c1,-,18µM,?,-,-
O=C(Cl)OCc1ccccc1,.,-,-,.,.
